# Source: PubChem BioAssay AID2071 (Sanford-Burnham Center for Chemical Genomics, 2009)
# The campaign covered roughly 280,000 compounds. About 1,700 (0.61%) were called active. No stated cut-off is given here; in the data, active means inhibition mostly above about 24% (no sharp cut-off); inactive means mostly below about 32%. This excerpt belongs to a sample that is enriched for actives.
# Test: NALP1 inflammasome inhibitors in reconstituted yeast, colorimetric, S. cerevisiae, triplicate retest (AID 2071)
# Settings: S. cerevisiae NALP1/ASC/caspase-1 growth, X-gal OD620, 72 h, stronger effect = higher value
structure (smiles),measurement,setting,value
CCc1noc(C)c1C(=O)N1CCCC(N2CCN(c3ccc(F)cc3)CC2)C1 (stereo not drawn),inhibition,at 10 µM unless noted,15% (inactive)
CCOc1ccc(-n2c(SCC(N)=O)nnc2-c2ccco2)cc1,inhibition,at 10 µM unless noted,7.9% (inactive)
Oc1c(Cl)cc(Cl)c(Cl)c1Cc1c(O)c(Cl)cc(Cl)c1Cl,inhibition,at 10 µM,121% (active)
same,inhibition,"triplicate retest, at 20 µM",100%
Cc1cc(S(=O)(=O)NCC(C)C)ccc1OCC(=O)NC1CC1,inhibition,at 10 µM unless noted,13.3% (inactive)
COc1ccc(NC(=O)C2CCN(S(=O)(=O)c3ccc4[nH]c(=O)oc4c3)CC2)c(OC)c1,inhibition,at 10 µM unless noted,-45% (inactive)
Cn1c(=O)oc2cc(S(=O)(=O)N3CCC(C(=O)Nc4ccc(OC(F)(F)F)cc4)CC3)ccc21,inhibition,at 10 µM unless noted,22.5% (active)
Cc1ccc2nc(NC(=O)C3CCN(S(=O)(=O)c4ccc5c(c4)oc(=O)n5C)CC3)sc2c1,inhibition,at 10 µM unless noted,0.1% (inactive)
COCCCNC(=S)N(CCN(C)C)Cc1cc2cc3c(cc2[nH]c1=O)OCCO3,inhibition,at 10 µM unless noted,8.7% (inactive)
COc1ccc(C(=O)Nc2ccnn2C2CCN(Cc3ccncc3)CC2)cc1,inhibition,at 10 µM unless noted,14.9% (inactive)
COc1cc2[nH]c(=O)n(CCC(=O)NC3CCN(Cc4ccccc4)CC3)c(=O)c2cc1OC,inhibition,at 10 µM unless noted,15.6% (inactive)
COc1cc(C(=O)NC2CCN(Cc3ccccc3)CC2)cc(Cl)c1OC(C)C,inhibition,at 10 µM unless noted,19.9% (inactive)
COc1cc2[nH]c(=O)n(Cc3ccc(C(=O)NC4CCN(Cc5ccccc5)CC4)cc3)c(=O)c2cc1OC,inhibition,at 10 µM unless noted,36.6% (active)
O=C(N/N=C\C1CC=CCC1)c1ccc(Br)o1 (stereo not drawn),inhibition,at 10 µM unless noted,11.4% (inactive)
CCCn1c(C2CCCN2c2nc(-c3ccc(OC)cc3)cs2)nc2ccccc21 (stereo not drawn),inhibition,at 10 µM unless noted,21.7% (inactive)
Oc1ccc(N=Nc2nccs2)c(O)c1,inhibition,at 10 µM unless noted,8.1% (inactive)
Oc1ccc2ccccc2c1N=Nc1nccs1,inhibition,at 10 µM unless noted,59.8% (active)
Oc1ccc(N=Cc2c(O)ccc3ccccc23)cc1,inhibition,at 10 µM unless noted,-1.8% (inactive)
O=C(NCCNc1ccc([N+](=O)[O-])cc1Cl)c1ccccc1F,inhibition,at 10 µM unless noted,29.5% (inactive)
Fc1ccccc1N=C1Nc2cccc3cccc1c23,inhibition,at 10 µM unless noted,-0.1% (inactive)
COc1ccccc1C1=Nc2cccc3cccc(c23)N1,inhibition,at 10 µM unless noted,9.5% (inactive)
c1ccc(C2=Nc3cccc4cccc(c34)N2)cc1,inhibition,at 10 µM unless noted,47.7% (active)
O=C(c1noc2c1CCCC2)N1CCc2ccccc2C1,inhibition,at 10 µM unless noted,3.2% (inactive)
COc1ccc(N2CCN(C(=O)c3ccccc3NC(=O)C3=C(C)OCCS3)CC2)cc1,inhibition,at 10 µM unless noted,13.7% (inactive)
COc1cc(-c2c(-c3ccc4c(c3)OCO4)noc2C)ccc1F,inhibition,at 10 µM unless noted,3.9% (inactive)
Fc1ccc(NC(=S)N2CCc3[nH]c4ccccc4c3C2)cc1,inhibition,at 10 µM unless noted,-2.7% (inactive)
C=CCNC(=S)N1CCc2[nH]c3ccccc3c2C1,inhibition,at 10 µM unless noted,36.9% (active)
CCCC(=O)N1CCc2[nH]c3ccccc3c2C1,inhibition,at 10 µM unless noted,12.2% (inactive)
Cc1ccnc(N2C(=O)c3ccc([N+](=O)[O-])cc3C2=O)c1,inhibition,at 10 µM unless noted,4.8% (inactive)
O=C(NCc1ccccc1)C1=C[C@@H](c2ccc(C(F)(F)F)cc2)C[C@@H](OCc2ccc(CO)cc2)O1,inhibition,at 10 µM unless noted,-7.3% (inactive)
O=C(C1=C[C@H](C2CC2)C[C@H](OCc2ccc(CO)cc2)O1)N1CCN(Cc2ccccc2)CC1,inhibition,at 10 µM unless noted,-5.8% (inactive)
O=C(C1=C[C@H](c2ccc(C(F)(F)F)cc2)C[C@H](OCc2ccc(CO)cc2)O1)N1CCN(Cc2ccccc2)CC1,inhibition,at 10 µM unless noted,26.9% (active)
CCN1C(=NCC(C)C)N[C@@H](CCc2ccccc2)[C@H](C(=O)NCC(C)C)[C@H]1C,inhibition,at 10 µM unless noted,-12.1% (inactive)
CCC(CC)c1nnc(NC(=O)C2CCN(C(=O)c3ccco3)CC2)s1,inhibition,at 10 µM unless noted,-1% (inactive)
CC(=O)N1CCN(CC(C)(C)NS(=O)(=O)c2ccc(C)cc2)CC1,inhibition,at 10 µM unless noted,-1% (inactive)
COc1ccc(NC(=O)c2sc3nc(C)nc(N4CCN(c5ccccn5)CC4)c3c2C)c(OC)c1,inhibition,at 10 µM unless noted,-10.9% (inactive)
CC1(C)CCSC(/C=C/c2ccccc2)=N1,inhibition,at 10 µM,53.2% (active)
same,inhibition,"triplicate retest, at 20 µM",102%
CN(C)CCOC1c2ccccc2-c2ccccc21,inhibition,at 10 µM unless noted,6% (inactive)
CCCCCCCCCCOC(=O)Cn1c(COc2cccc(OC)c2)[n+](C)c2ccccc21,inhibition,at 10 µM unless noted,36.3% (active)
COc1cccc(OCC(=O)Nc2ccccc2C(N)=O)c1,inhibition,at 10 µM unless noted,1.7% (inactive)
CCCCOC(=O)Cn1c(=O)n(CC(=O)OCCCC)c2cc(C)ccc21,inhibition,at 10 µM unless noted,-1% (inactive)
Cc1ccc(OCc2nc3ccccc3n2C)cc1,inhibition,at 10 µM unless noted,33.1% (inactive)
CCCCCCCCCCOC(=O)Cn1c(COc2ccc(C)cc2)[n+](C)c2ccccc21,inhibition,at 10 µM unless noted,24.8% (active)
CCCCOC(=O)Cn1c(=N)n(CCN(CC)CC)c2ccccc21,inhibition,at 10 µM unless noted,2.6% (inactive)
O=C(Nc1cccc([N+](=O)[O-])c1)N1CCc2ccccc2C1,inhibition,at 10 µM unless noted,7.7% (inactive)
Oc1c(Cl)cc(Cl)cc1/C=N/c1ncn[nH]1,inhibition,at 10 µM unless noted,15.3% (inactive)
CC/C(=N\NC(=O)c1c(C)nc2ccccn12)c1ccc(Cl)cc1,inhibition,at 10 µM unless noted,8.5% (inactive)
CCOc1ccc(N(CC(=O)NCCOc2ccccc2OC)S(=O)(=O)c2ccccc2)cc1,inhibition,at 10 µM unless noted,3% (inactive)
CN(C)c1ccc(-c2nnc(-c3cccnc3)o2)cc1,inhibition,at 10 µM unless noted,-3.5% (inactive)
O=C(NCc1cccc(C(F)(F)F)c1)c1cccc(S(=O)(=O)N2CCN(Cc3ccccc3)CC2)c1,inhibition,at 10 µM unless noted,9.8% (inactive)
CCn1c(=O)c(C(=O)NCc2ccc3c(c2)OCO3)c(O)c2ccccc21,inhibition,at 10 µM unless noted,4.6% (inactive)
CCS(=O)(=O)c1cc([N+](=O)[O-])c(Sc2ccccc2N)s1,inhibition,at 10 µM unless noted,6.4% (inactive)
CC(O)C(NS(=O)(=O)c1ccc(Cl)cc1)C(=O)OCc1cc([N+](=O)[O-])cc2c1OCOC2 (stereo not drawn),inhibition,at 10 µM unless noted,9.8% (inactive)
Nc1ccccc1SCc1cc([N+](=O)[O-])cc2c1OCOC2,inhibition,at 10 µM unless noted,23.8% (active)
O=S(=O)(NC1CC1)c1ccc(F)c(F)c1,inhibition,at 10 µM unless noted,3% (inactive)
CN(C)[C@@H]1C(=O)C(C(N)=O)=C(O)[C@@]2(O)C(=O)C3=C(O)c4c(O)ccc(Cl)c4[C@@H](O)[C@H]3C[C@@H]12,inhibition,at 10 µM unless noted,136% (active)
O=C(N/N=C/c1ccccn1)c1cccc(NC(=O)c2ccc(Cl)cc2)c1,inhibition,at 10 µM unless noted,8.8% (inactive)
S=C(NCCCc1ccccc1)Nc1ccc(Br)cc1,inhibition,at 10 µM unless noted,13% (inactive)
COc1ccc(C(=O)C2CCCN(C(=O)c3ccc(OC)o3)C2)c(C)c1 (stereo not drawn),inhibition,at 10 µM unless noted,14.5% (inactive)
CCC(=O)Nc1cc(C(F)(F)F)ccc1N1CCCC1,inhibition,at 10 µM unless noted,9% (inactive)
CC(C)CC(=O)Nc1cc(C(F)(F)F)ccc1N1CCOCC1,inhibition,at 10 µM unless noted,39.4% (active)
CC(Sc1nncn1C)C(=O)Nc1cc(C(F)(F)F)ccc1N1CCOCC1 (stereo not drawn),inhibition,at 10 µM unless noted,6.8% (inactive)
